# Test results as given in paper PMC5540273 (PLoS ONE, 2017).
# Experiments:
# Conditions in all cases: concentration: 1 μM,replicates: in singlicate; n = 1
# [1] = system: T1, HASPIN
# T1 construct: gene GSG2
# [2] = system: HCK
# [3] = system: HIPK1
# [4] = system: HIPK2
# [5] = system: HIPK3
# [6] = system: HIPK4
# [7] = system: HPK1
# [8] = system: HUNK
# [9] = system: ICK
# [10] = system: IGF1R
# 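Also: KINOMEscan kinase panel screen.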
SMILES,%Inh [1] [%],%Inh [2] [%],%Inh [3] [%],%Inh [4] [%],%Inh [5] [%],%Inh [6] [%],%Inh [7] [%],%Inh [8] [%],%Inh [9] [%],%Inh [10] [%]
C[C@@H](Oc1cc(-n2cnc3cc(-c4ccncc4)ccc32)sc1C(N)=O)c1ccccc1Cl [GSK479719],75,9,0,0,15,24,72,0,4,14
Cn1ccc2ncnc(Oc3ccc(NC(=O)Nc4cnn(C(C)(C)C)c4)c(Cl)c3)c21,35,33,26,16,0,1,5,0,0,25
Cl.Nc1n[nH]c2cc(-c3ccccn3)ccc12 [GSK2189892],38,0,2,0,5,0,38,0,0,5
Cc1ccc(CC(=O)N2CCc3cc(-c4cn(C)c5ncnc(N)c45)ccc32)cc1 [GSK2634758],5,0,6,0,13,5,63,1,0,18
Cc1cccc(-c2nc(Nc3ccncc3)c3sccc3n2)n1 [GW869641],44,25,21,13,37,13,16,20,32,8
Cn1ccc2ncnc(Oc3ccc(NC(=O)Nc4cccc(C(F)(F)F)c4)c(F)c3)c21,1,31,44,0,0,94.3,48,0,0,4
c1ccc(Oc2ccc(Nc3ccnc4ccc(-c5ccccn5)cc34)cc2)cc1 [GW407034],0,71,0,0,0,0,25,0,16,5
CN(c1ccccc1CNc1nc(Nc2ccc3c(c2)CC(=O)N3)ncc1C(F)(F)F)S(C)(=O)=O,0,3,83,80,64,89,76,0,0,88
Cc1nnc(-c2ccc3occ(-c4ccc(S(C)=O)cc4)c3n2)o1 (centres unmarked),6,0,46,0,0,0,0,0,0,10
Cn1cc(-c2cccc3c(N)c(C(N)=O)nnc23)cn1,96.5,13,68,62,67,18,0,0,24,0
C[C@@H]1CCN(C(=O)N2CCCC2)C[C@@H]1N(C)c1ncnc2[nH]ccc12,30,0,25,0,22,2,0,0,13,0
CCn1c(-c2nonc2N)nc2cncc(CNC3CCNCC3)c21.Cl [SB-747651],73,0,0,0,48,0,35,0,16,13
CCn1c(-c2nonc2N)nc2cncc(Br)c21 [SB-738004],99.4,3,47,74,74,0,42,27,7,0
NC(=O)c1ccc(-c2cc3ncnc(SCC(=O)O)c3s2)cc1,0,13,94.8,96.1,92,79,2,0,10,0
